Compounds with a hit are over-represented: about 3.1% of the library has one in this group of screens.
CF NFkB block: blocks PAF-induced NF-kB reporter in cystic fibrosis cells; KKLEB NF-kB-GFP reporter, GFP fluorescence overnight; inhibition, % at 5 µM; actives 0.86% (n = 360,000); AID 588850;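 active means at least 50% inhibition at 5 µM, scaled per plate between neutral and stimulator controls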;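 further: PAF is a Pseudomonas aeruginosa culture filtrate used as stimulus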
TRPM1 prom inh: inhibitors of MITF-driven TRPM1 promoter in melanoma cells; SK-MEL-5 TRPM1 promoter luciferase, 24 h; inhibition, % at 12.5 µM; actives 0.83% (n = 330,000); AID 488899;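 active means mean inhibition across replicates of 60% or more, whatever share of single replicates reaches that level; inconclusive means some that reach 60%, reason not given; inactive means mean inhibition across replicates below 60%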
KKLEB tox: CF airway cell cytotoxicity counter-screen. actives 0.36% (n = 360,000). activity change (cytotoxicity), % at 5 µM. KKLEB CF airway cells viability, ATPlite luminescence, overnight; active compounds read low; cells stimulated with P. aeruginosa culture filtrate. AID 602141;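 active means corrected activity change at or below -50% at 5 µM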
Peg3 prom inh: inhibitors of Peg3 promoter; AID 588405; inhibition, % at 20 µM; HeLa PEG-Prom luciferase reporter, luminescence, overnight; actives 1.7% (n = 360,000);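 active means inhibition of at least 50% at 20 µM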
HIF-2a inh: inhibitors of HIF-2a; actives 0.72% (n = 360,000); 786-0 RCC cells HIF-2a reporter, luciferase luminescence, overnight; inhibition, % at 18.8 µM;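 active means inhibition of the luminescence signal of 40% or more relative to plate controls, in a single-dose primary screen at 18.75 µM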
ABHD5 PLIN5 PPI: ABHD5-PLIN5 protein interaction inhibition | Q00G26+Q8WTS1 | Split G. princeps luciferase complementation, luminescence, 4 h | inhibition, % at 4 µM | actives 0.78% (n = 360,000) | AID 602281;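 active means inhibition above the mean inhibition across every tested compound plus 3 SD, cut at about 22% in these data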
Target sequence (Q00G26 whole entry, looked up): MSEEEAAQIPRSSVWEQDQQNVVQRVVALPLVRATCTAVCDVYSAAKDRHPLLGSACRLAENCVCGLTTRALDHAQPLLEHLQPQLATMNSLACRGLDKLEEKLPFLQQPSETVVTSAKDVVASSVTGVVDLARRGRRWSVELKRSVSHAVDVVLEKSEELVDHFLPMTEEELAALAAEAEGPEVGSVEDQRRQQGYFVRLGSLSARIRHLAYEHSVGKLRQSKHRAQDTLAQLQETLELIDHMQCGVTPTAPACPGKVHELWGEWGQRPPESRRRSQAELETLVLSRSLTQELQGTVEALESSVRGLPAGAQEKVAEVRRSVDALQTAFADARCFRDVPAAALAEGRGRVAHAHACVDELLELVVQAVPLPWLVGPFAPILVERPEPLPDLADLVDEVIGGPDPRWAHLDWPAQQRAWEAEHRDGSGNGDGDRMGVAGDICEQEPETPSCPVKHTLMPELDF
Target sequence (Q8WTS1 whole entry, looked up): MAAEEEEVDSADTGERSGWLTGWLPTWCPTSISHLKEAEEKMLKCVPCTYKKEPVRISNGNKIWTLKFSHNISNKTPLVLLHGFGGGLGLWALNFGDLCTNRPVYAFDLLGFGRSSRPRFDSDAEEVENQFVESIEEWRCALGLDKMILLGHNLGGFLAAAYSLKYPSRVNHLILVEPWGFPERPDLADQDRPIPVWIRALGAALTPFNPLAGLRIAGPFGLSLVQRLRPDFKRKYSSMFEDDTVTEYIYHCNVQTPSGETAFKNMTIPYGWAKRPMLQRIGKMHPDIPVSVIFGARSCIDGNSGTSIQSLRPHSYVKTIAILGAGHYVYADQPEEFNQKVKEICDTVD
Of the large screens only hits and unclear results are named; the others gave an inactive call.

OC(c1cc(C(F)(F)F)nc2c(C(F)(F)F)cccc12)C1CCCCN1 (centres undefined)	Peg3 prom inh 93.5
CSc1ccc(Cl)c(C(=O)Nc2ccc(Cl)cn2)c1	none
Cc1cc(C(=O)CSc2nnc(CCC(N)=O)n2C)c(C)n1C1CC1	none
CCCCn1c(NC(=O)c2ccccc2Cl)c(C#N)c2nc3ccccc3nc21	Peg3 prom inh 52.7
Cc1nnc(SCC(=O)N2CCN(c3ccccc3F)CC2)n1C1CC1	none
COc1ccccc1CNc1nc(NC(C)C)nc2cc(-c3ccccc3)sc12	Peg3 prom inh 75 (no result: TRPM1 prom inh)
O=C(Nc1nc(-c2ccc(S(=O)(=O)N3CCOCC3)cc2)cs1)c1ccccc1	none
Cc1ccccc1Nc1ccc(S(=O)(=O)N2CCOCC2)cc1[N+](=O)[O-]	Peg3 prom inh 58.9
COc1ccc(-c2oc3ncnc(NCCCN4CCOCC4)c3c2-c2ccc(OC)cc2)cc1	Peg3 prom inh 64
CCOC(=O)c1c(C=O)c(C)n(Cc2ccc(Cl)cc2)c1C	none
Cc1ccc(NCc2ccc(O)c3ncccc23)cc1	none
O=C(NN=Cc1cccc2ccccc12)C(=O)NN=Cc1cccc2ccccc12	Peg3 prom inh 51.1
O=C(Oc1c(Cl)cc(Cl)c2cccnc12)c1cccc([N+](=O)[O-])c1	Peg3 prom inh 54
O=C(c1cn(Cc2ccccc2)nc1-c1cccnc1)N1CCN(Cc2ccccc2)CC1	Peg3 prom inh 98
O=C(CCl)N(CCc1ccccc1)CCc1ccccc1	CF NFkB block 66, KKLEB tox -50
CNc1nc(-c2ccccn2)nnc1-c1ccccc1	none
CN1CCC2(CC1)Nc1nc(SCc3ccc(Cl)cc3)nn1C1=C2CN(C)CC1	Peg3 prom inh 52
Cc1ccc(C)c(S(=O)(=O)Nc2cc(SCC(=O)O)c(O)c3ccccc23)c1	CF NFkB block 81.2, TRPM1 prom inh 67.1, KKLEB tox -53.5, Peg3 prom inh 97.1, HIF-2a inh 65.5
O=c1c2ccccc2sn1-c1cccc(Cl)c1	CF NFkB block 59.6 (no result: TRPM1 prom inh)
O=C(CN1CCN(c2ccc(C(F)(F)F)cn2)CC1)NCc1ccc2c(c1)OCO2	none
Cn1c(/C(C#N)=C/c2ccc(-c3ccc(S(N)(=O)=O)cc3)o2)nc2ccccc21	Peg3 prom inh 72
CC(=O)c1sc(NC(=O)C=C(C)C)nc1C	none
COc1cc2c3nnc(-c4ccc(F)cc4)c-3cn(Cc3ccc(C)cc3)c2cc1OC	TRPM1 prom inh 85, Peg3 prom inh 66
O=C(CCNC(=O)C1CCN(S(=O)(=O)c2ccc(F)cc2)CC1)NCc1ccccn1	none (no result: TRPM1 prom inh)
COc1cc(CNCCN2CCOCC2)ccc1OCc1ccc(Cl)cc1	none
O=C(OCc1c(F)cccc1Cl)c1cccnc1Cl	none
CCCCNC1=CC(=O)C(=O)c2ccccc21	TRPM1 prom inh 94
Cc1c(NC(=O)c2ccc(S(=O)(=O)N3CCOCC3)cc2)c(=O)n(-c2ccccc2)n1C	none
O=C(CCCN1C(=O)/C(=C/c2ccccc2Cl)SC1=S)NNC(=O)c1ccccc1	HIF-2a inh 90
O=C(NCc1cccs1)c1nc2c(nnn2Cc2ccccc2Cl)c(=O)[nH]1	CF NFkB block 88.4, TRPM1 prom inh 76.5, KKLEB tox -76.2, Peg3 prom inh 103.6, HIF-2a inh 75.6
CCOc1ccc(NC(=O)CN(C)C(=O)Cc2n[nH]c(=O)c3ccccc23)cc1OCC	none
C=CCN(C(=O)c1csnn1)C(C(=O)NCc1ccccc1)c1cccs1 (centres undefined)	none
CC1(C(=O)NS(=O)(=O)c2ccc(Cl)s2)CCN1C(=O)Cc1ccc(Cl)cc1Cl (centres undefined)	none (no result: TRPM1 prom inh)
Clc1ccc(CNc2ncnc3[nH]ncc23)c(Cl)c1	none
Cc1cc(C)nc(NC(=O)CN2C(=O)c3ccccc3S2(=O)=O)n1	none
COc1ccc(CC(=O)Nc2cccc(-c3nnc(-c4ccc(C)cc4)o3)c2)cc1OC	TRPM1 prom inh 62, Peg3 prom inh 111
Cc1cccc(CN2C(=O)/C(=C\c3ccc(C(=O)NCCCN4CCN(C)CC4)cc3)Oc3ccccc32)c1	TRPM1 prom inh 94, Peg3 prom inh 87
CCCC[n+]1ccn(C2=C([O-])c3ccccc3C(=O)/C2=N\S(=O)(=O)c2ccc(Br)cc2)c1	TRPM1 prom inh 94
CCOc1cc(/C=C\c2nc(O)c([N+](=O)[O-])c(=O)[nH]2)ccc1OC(C)C	none
CN1CCCN=C1COC(=O)C(O)(c1ccccc1)C1CCCCC1 (centres undefined)	KKLEB tox -63.7
O=C(/C=C/c1ccccc1)CCN1CCCCC1	Peg3 prom inh 105, ABHD5 PLIN5 PPI 23
Cc1ccccc1NC(=S)NNc1ncc(C(F)(F)F)cc1Cl	none
CC(NC(=O)CN1C(=O)NC(c2ccccc2)(c2ccccc2)C1=O)c1cccs1 (centres undefined)	none
CN(C(=O)c1nn(C)c2c1CSc1ccccc1-2)c1ccccc1Cl	none
COc1ccc(-c2nc(CN3CCC(C(=O)N4CCOCC4)CC3)c(C)o2)c(OC)c1	none
C=CCSC1=NC(=O)/C(=C/c2cccs2)S1	Peg3 prom inh 53
CC1(C)Cc2c(C#N)c(N3CCCC3)nc(-c3ccco3)c2CO1	none
Cc1ccc(CSc2ccc(C(=O)N3CCOCC3)cc2[N+](=O)[O-])cc1	none
Cc1c(NC(=O)c2cccc(NC(=O)COc3ccccc3C#N)c2)c(=O)n(-c2ccccc2)n1C	HIF-2a inh 45
N#Cc1c(N)n(C2OC(CO)C(O)C2O)c2ncnc(N)c12 (centres undefined)	CF NFkB block 89, TRPM1 prom inh 71, KKLEB tox -62, Peg3 prom inh 96, HIF-2a inh 71
COc1ccc(OC)c(-c2cc(C(=O)Nc3sc4c(c3C#N)CCC(C)C4)c3ccccc3n2)c1 (centres undefined)	KKLEB tox -52
CC1(C(=O)Nc2cnc3ccccc3c2)CCN1CCc1ccccc1 (centres undefined)	Peg3 prom inh 51 (no result: TRPM1 prom inh)
Cc1ncc(CO)c2cc(C(=O)Nc3cccc(F)c3)c(=Nc3cccc(C(N)=O)c3)oc12	none
COc1ccc(C(CCN2CCCC(C)C2)c2c(OC)cc(OC)c3c(-c4ccccc4)cc(=O)oc23)cc1 (centres undefined)	Peg3 prom inh 65
CCOC(=O)c1ccccc1NS(=O)(=O)c1ccc(OCC)cc1	none
Cc1ccc(CNC(=O)Cn2cnc(S(=O)(=O)N3CCC(C)CC3)c2)o1	ABHD5 PLIN5 PPI 22
Oc1ccc(-c2nc3c4c(ncn3n2)-c2ccccc2CC42CCCC2)cc1	Peg3 prom inh 111
Cn1c(=O)n(CCc2ccccc2)c(=O)c2c1nc1n2CCCN1CCc1ccccc1	Peg3 prom inh 68.8
O=C1c2ccccc2C(=O)N1OS(=O)(=O)c1ccc(F)cc1	Peg3 prom inh 60.9
